In all, about 320,000 compounds went through this assay and about 200 (0.062%) were called active. Inconclusive results (about 6%) are left out. Calls come from the whole dose curve; as a rule, active = well fitted activation curve with a large enough effect; inconclusive = small, poorly fitted or top-dose-only effect; inactive = no such curve, though single readings can be large or run the other way. Shown is part of a subset that was picked to be rich in actives.
Potency is the fitted concentration of half-maximal effect.

The test is described as follows: qHTS assay for re-activators of p53 using a Luc reporter. For activity change, positive = activation: % of control where 0% means no effect. Note: nearly all actives have a fitted effect of over 45% in size. To be noted: H1299 p53-A138V BP100-luciferase reporter, luminescence, 24 h; series mostly up to 92.2 µM; activity change, positive = activation: at the top concentration. The essentials:
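p53-null H1299 cells stably carrying temperature-sensitive p53-A138V and a BP100-luciferase reporter were pinned with compounds (4-point, 1:5 series) and held 24 hrs at 37 deg C. Luminescence was read 10 min after detection reagent.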
A general note: Quantitative high-throughput screening tests each substance at several concentrations.
For `Cc1ccc2c(c1)NC(=O)[C@@]1(C)[C@@H](c3ccccc3)[C@H]3COc4ccc(Cl)cc4[C@@H]3N1C2=O`, the “activity change, positive = activation” value was 0.966% (inactive).
Still for that read-out and setting: to `COc1ccccc1N(CCOc1ccccc1)S(=O)(=O)c1ccccc1` belongs 4.72% (inactive); to `CCN(CC(=O)NCc1ccc(F)cc1)S(=O)(=O)c1ccc(Cl)s1`, -4.07% (inactive); to `CC(=O)N(O)CCCCCNC(=O)CCC(=O)N(O)CCCCCNC(=O)CCC(=O)N(O)CCCCCNC(=O)CCC(=O)O`, -0.988% (inactive).
On the same count and under the same terms, to `CN(C(=O)c1cccc(NC(=O)Cc2ccc([N+](=O)[O-])cc2)c1)C1CCC1` belongs -5.23% (inactive).
Same read-out and setting: in the case of `O=C(/C=C/c1ccc(Cl)c([N+](=O)[O-])c1)c1ccc(O)cc1` it was -13.6% (inactive).
For the compound `CCOC(=O)C1CCCN(C(=O)CSc2nnc3nc(C)cc(C)n23)C1` (stereo not given), the “activity change, positive = activation” value is 2.38% (inactive).
In the case of `COc1ccc(/C=C/C(=O)OCC(=O)NC2CCCCCC2)cc1OC`, the “activity change, positive = activation” value is -1.46% (inactive).
With `O=C(N[C@H]1C/C=C\C(c2ccc(F)cc2)N(Cc2ccccc2)C(=O)C1)OCC1c2ccccc2-c2ccccc21` (stereo not given in full), the “activity change, positive = activation” value was -0.803% (inactive).
As to `O=C(COc1ccc(F)cc1Br)NCC1COc2ccccc2O1` (stereo not given), the “activity change, positive = activation” value was -3.91% (inactive).
`COc1cc(/C=C2\Oc3ccc(C#Cc4ccc(O)cc4)cc3C2=O)cc(OC)c1`: the “activity change, positive = activation” value is 14% (inactive).
On to `CC(=O)Nc1ccc(C(=O)/C=C/c2ccc[nH]2)cc1`, for which the “activity change, positive = activation” value is 9.7% (inactive).
Regarding `CN(C)C(=O)CCc1ccc2c3c([nH]c2c1)[C@]1(C)[C@@H](C(=O)N2CCCCC2)C[C@H](CC(=O)NCCC2=CCCCC2)C(=O)N1CC3`, the “activity change, positive = activation” value is -5.25% (inactive).
With `CCn1c(=S)[nH]c2cc(S(=O)(=O)N3CCOCC3)ccc21`, the “activity change, positive = activation” value was -13.9% (inactive).
As for `Cc1nc2cc(-c3ccc(F)cc3)nn2c(N2CCOCC2)c1C`, the “activity change, positive = activation” value is 15.1% (inactive).
`O=C(COC(=O)c1ccncc1)Nc1ccc2c(c1)OCO2`: the “activity change, positive = activation” value is 0.759% (inactive).
With `CCC(C)c1ccc(NC(=O)COC(=O)C2CCCC2)cc1` (stereo not given), the “activity change, positive = activation” value is 22.8% (inactive).
Still for that read-out and setting: to `COc1ccc(C(=O)Nc2cc(S(=O)(=O)N3CCCC3)ccc2Cl)cc1` belongs -1.71% (inactive).
Regarding `COc1cccc(CNC(C)C(=O)Nc2ccc(S(=O)(=O)N3CCCC3)cc2)c1` (stereo not given), the “activity change, positive = activation” value is -4.27% (inactive).
Consider `Oc1ccccc1-c1cc(-c2ccc(Cl)cc2)n[nH]1`, for which the Potency was 2.82 µM (active).
`CCN(C(=O)CSc1nnnn1-c1ccc(OC)cc1)C1CCS(=O)(=O)C1` (stereo not given): the “activity change, positive = activation” value is -2.62% (inactive).
`COc1ccc(CNC(=O)C[C@H]2C[C@H](C(=O)N3CCOCC3)[C@@]3(C)c4[nH]c5cc(CCC(=O)N(C)C)ccc5c4CCN3C2=O)cc1OC`: the “activity change, positive = activation” value is 12.8% (inactive).
For `COc1ccc2[nH]cc(/C=C(/C#N)S(=O)(=O)c3ccccc3)c2c1`, the “activity change, positive = activation” value is -3.33% (inactive).
Consider `Cc1ccc(NS(=O)(=O)c2ccc(C(C)C)cc2)cc1S(=O)(=O)N1CCOCC1`, for which the “activity change, positive = activation” value was -4.53% (inactive).
As to `CC1O[C@H](OC2C(COC3OC(CO)C(O)[C@H](O)C3O)OC(OC3CC[C@]4(C)C(CC[C@@]5(C)[C@@H]4C=C[C@]46OC[C@@]7(CCC(C)(C)C[C@H]74)C(O)C[C@@]56C)C3(C)C)C(O)C2O)C(O)C(O)C1O` (stereo not given in full), the “activity change, positive = activation” value is 0.455% (inactive).
As to `O=c1c2ccccc2c(-c2ccc(F)cc2)nn1-c1ccc(C(F)(F)F)cc1`, the “activity change, positive = activation” value was 3.3% (inactive).
For `Cc1noc(C)c1S(=O)(=O)N(C)C[C@H]1Oc2c(NC(=O)Nc3ccc4c(c3)OCO4)cccc2C(=O)N([C@H](C)CO)C[C@@H]1C`, the “activity change, positive = activation” value was -4.87% (inactive).
On to `O=C(C[C@@H]1C/C=C\CCC(=O)OC[C@@H]2CCCN2C1=O)NCCO`, for which the “activity change, positive = activation” value is -5.06% (inactive).
In the case of `C=CC[C@@H](Cc1ccc(F)cc1)C(=O)OC[C@H]1CCCN1C(=O)[C@H](CC=C)CC(=O)N(CCO)Cc1ccccc1`, the “activity change, positive = activation” value was 2.23% (inactive).
For `Cc1ccc(C(=O)COC(=O)c2cccc(N3C(=O)c4c(C)nc5ccccc5c4C3=O)c2)cc1C`, the Potency is 35.5 µM (active).
